Test results published in PubChem BioAssay AID651661 (Broad Institute, 2012).
Values joined by “and” are separate entries in the source; they are usually repeats but may differ in a detail not shown here. Equal entries are not always repeated. The whole screen tested about 350,000 compounds, of which about 2,300 (0.66%) were called active. Shown is part of a subset that was picked to be rich in actives. A number with no mark means an inactive call.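 The calls were made as follows: active = mean inhibition of at least 50% after viability correction, with every replicate also passing that limit; inconclusive = mean reaches 50% but only one of two replicates passes; inactive = the rest.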

Test: EWS/Fli-driven NR0B1 reporter inhibitors, primary screen, A673 cells, NR0B1 luciferase, luminescence, MLPCN library (AID 651661);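 also: firefly luciferase signal divided by Alamar Blue viability fluorescence both relative to DMSO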
Details: viability-normalised, at 12.6 µM, hits give high values
For COC1C(O)C(C)OC(OC2CCC3(C=O)C(CCC4C3CCC3(C)C(C5=CC(=O)OC5)CCC43O)C2)C1O (stereo not given), the inhibition was 61.9% (active).
With O=C(NCC1=C(c2ccc3ccccc3c2)C[C@@H]2CC[C@H]1N2Cc1ccco1)c1cccs1 the inhibition was 2.23%.
In the case of Cc1cc(N2CCNC[C@@H]2C)ccc1N1CC[C@H](O)C1, the inhibition is reported as -8.38%.
Molecule COC(=O)[C@H]1[C@H](CO)[C@H]2Cn3c(ccc(-c4cccc(F)c4)c3=O)[C@@H]1N2Cc1ccccc1 has an inhibition of -28.1%.
In the case of CCC(C)NC1(c2ccccc2)CCCCC1 (stereo not given), the inhibition is reported as -1.85%.
For CCN(CC)C(=O)[C@@H]1C=C2c3cccc4[nH]c(Br)c(c34)C[C@H]2N(C)C1, the inhibition was -3.36%.
For C[C@]12CCC3C(CC[C@H]4C[C@@H](O)CC[C@]34C)C1CC[C@@H]2O (stereo not given in full), the inhibition was -5.07%.
For C[C@H]1CN([C@@H](C)CO)C(=O)CCCn2nncc2CO[C@H]1CN(C)C(=O)Oc1cccc2ccccc12, the inhibition was -6.63% and -4.29% and 4.35%.
Work on Cc1nc2ccc(N3CCN(C)CC3)cc2nc1C yielded an inhibition of 1.28%.
With COc1cccc(-c2nc3ccc(N4CCN(C)CC4)cc3[nH]2)c1 the inhibition was 54% (active).
Molecule O=C(NC[C@@H]1CC[C@H]2NC[C@H]2O1)C1CCCC1 has an inhibition of -22.4%.
Work on COc1ccc(C#Cc2ccc([C@H]3[C@H](CO)N4CCCCN(C(=O)Cc5ccccc5)C[C@@H]34)cc2)cc1 yielded an inhibition of -12.7%.
With CC(=O)NCC1=C(c2ccc3ccccc3c2)C[C@@H]2CC[C@H]1N2Cc1ccco1 the inhibition was 9.45%.
CC1C(=O)OC2CCN3CC=C(COC(=O)C(C)(O)C1(C)O)C23 (stereo not given) gave an inhibition of 0.572%.
O=C(O)[C@@H]1[C@@H](CO)[C@@H]2Cn3c(ccc(-c4ccccc4F)c3=O)[C@H]1N2C(=O)c1cccnc1 showed an inhibition of -3.75%.
For C[C@]12CC[C@H](O)C[C@H]1CC[C@@H]1C2CC[C@]2(C)[C@@H](C3=CC(=O)OC3)[C@@H](O)C[C@]12O (stereo not given in full), the inhibition was 64.9% (active).
COC(=O)C[C@@H]1CC[C@@H]2NC[C@@H](O)COC[C@H]2O1 showed an inhibition of -11.3%.
Molecule O=c1[nH]c2ccccc2n1C1CCN(C(c2ccccc2)c2nnnn2Cc2ccccc2)CC1 (stereo not given) has an inhibition of 21.9%.
OC[C@@H]1[C@H]2c3ccccc3NC[C@H]2N1Cc1cccnc1 showed an inhibition of 3.74%.
With O=C1NC(=O)N(CCc2ccc(F)cc2)C(=O)/C1=C/C=C/c1ccccc1 the inhibition was 66.1% (active).
For CN(C)CC1Oc2ccccc2OC1(O)c1ccccc1 (stereo not given), the inhibition was 55.9% (active).
Molecule CCOC(=O)[C@]12Cc3cc(OC)ccc3[C@H]1N(C(C)C)C(=O)c1ccccc12 has an inhibition of 16.8%.
O=c1[nH]c2ccccc2n1C1CCN(C(c2ccnc3ccccc23)c2nnnn2Cc2ccccc2)CC1 (stereo not given) showed an inhibition of 6.09%.
With O=C(O)COc1ccccc1/C=C1\C(=O)NC(=O)N(CCC2=CCCCC2)C1=O the inhibition was 2.19%.
For CCOC(=O)[C@]12Cc3ccccc3[C@H]1N(C1CCCCC1)C(=O)c1cc(OC)ccc12, the inhibition was 56.3% (active).
C[C@]12CCC3C(CC[C@H]4C[C@@H](O)CC[C@]34C)C1C[C@@H](O)[C@H]2O (stereo not given in full) gave an inhibition of 0.611%.
With C[C@@H]1CN([C@H](C)CO)C(=O)CCCn2cc(nn2)CO[C@@H]1CN(C)C(=O)Oc1cccc2ccccc12 the inhibition was 4.15%.
Work on COc1cc(OC)cc(C(=O)NCCN2CCC3(CC2)C(=O)NCN3c2ccccc2)c1 yielded an inhibition of -1.8%.
Work on O=C1NC(=O)N(Cc2ccco2)C(=O)/C1=C\c1ccc(-c2ccc(F)cc2)o1 yielded an inhibition of 20%.
With Brc1ccc2c(c1)CNCc1cnnn1-2 the inhibition was -10.6%.
